DAX1 inh-1 = inhibits human nuclear receptor DAX1; HEK293 Gal4-DAX1 luciferase reporter, luminescence; inhibition, % at 6.75 µM; P51843; hit rate 0.99% among 340,000;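 active = inhibition above the mean over all tested compounds plus 3 SD, cut at about 4.2% in these data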;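 note: 0% = DAX1-transfected cells with DMSO and 100% = empty-vector control cells with DMSO; inhibition shows as a rise in luminescence from relieved DAX1 repression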
Target sequence (P51843 207-470 limits assumed): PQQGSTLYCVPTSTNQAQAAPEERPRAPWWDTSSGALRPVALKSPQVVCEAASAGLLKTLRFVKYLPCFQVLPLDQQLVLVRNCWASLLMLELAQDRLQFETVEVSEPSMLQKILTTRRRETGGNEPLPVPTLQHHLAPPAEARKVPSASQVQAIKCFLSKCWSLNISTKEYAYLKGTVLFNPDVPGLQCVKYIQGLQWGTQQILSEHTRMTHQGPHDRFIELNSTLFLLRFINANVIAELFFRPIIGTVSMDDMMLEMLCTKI
ssDAF-12 act = activates DAF-12 receptor from parasite S. stercoralis. hit rate 1% among 370,000. activation, % at 6.8 µM. HEK293 ssDAF-12/GRIP1 lit1-tk-luc reporter, luminescence; % of 3 µM dafachronic acid response. AID 652126;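 active = activation above the mean over all tested compounds plus 3 SD, cut at about 0.9% in these data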;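 note: 0% = DMSO-only wells and 100% = 3 µM delta7-dafachronic acid wells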
DAX1 inh-2 = blocks DAX1 repression of SF-1 activated StAR promoter | HEK293T StAR-luciferase reporter, SF-1/DAX-1 repression relief | inhibition, % at 6.8 µM | hit rate 1.1% among 370,000;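 active = inhibition above the mean over all tested compounds plus 3 SD, cut at about 3.6% in these data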;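 note: 0% = DAX-1 cells with DMSO and 100% = cells lacking DAX-1 with DMSO; higher inhibition means more luminescence from relief of DAX-1 repression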
hcDAF-12 act = activates DAF-12 receptor from parasite H. contortus | HEK293 hcDAF-12 lit1-tk-luc reporter, luminescence; 0% DMSO, 100% Δ7-dafachronic acid | activation, % at 6.8 µM | hit rate 1.4% among 370,000;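 active = activation above the mean of all tested compounds plus 3 SD, cut at about 5.5% in these data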;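 note: 100% = response to 3 µM Δ7-dafachronic acid high control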
hgDAF12 agonist = agonists of H. glycines DAF-12 nuclear receptor | HEK293 GAL4-hgDAF12 UAS-luciferase reporter, agonist luminescence; normalized to butyrate control | activation, % at 6.8 µM | hit rate 1.8% among 370,000;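 active = activation above a cutoff set at the mean of all screened compounds plus 3 SD, cut at about 10% in these data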;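 note: 0% = DMSO wells and 100% = sodium butyrate wells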
hgDAF12 ag = confirmation of H. glycines DAF-12 agonists | activation, % at 6.8 µM | hit rate 80% among 3,300 | shares compounds with hgDAF12 agonist | HEK293 GAL4-hgDAF12 luciferase reporter, agonist mode; percent of butyrate response;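 active = mean activation over triplicate wells above the hit cutoff derived from the earlier primary screen, cut at about 11% in these data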;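 note: 0% = DMSO low control and 100% = 2 mM sodium butyrate high control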
LXR ag 2 = activates human LXR-beta, counter-screen for DAF-12 agonists; activation, % at 6.8 µM; HEK293 Gal4-LXR luciferase reporter, 24 h; shares compounds with hgDAF12 agonist; 3,300 tested, under 10 active;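 active = mean activation of the triplicate above a set limit carried over from the primary screen, none filed active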
Starred values were filed as active, the others as inactive; nt = no result shown. In the library only some 4.1% were active in any assay of this set; here they are far more common.

SMILES | DAX1 inh-1 | ssDAF-12 act | DAX1 inh-2 | hcDAF-12 act | hgDAF12 agonist | hgDAF12 ag | LXR ag 2
CCOc1ccc2nc(NC(=O)Nc3ccccc3)sc2c1 | 4.5* | -1 | 2 | 2 | 15* | 16* | 1
O=C(Nc1cccc([N+](=O)[O-])c1)c1[nH]ncc1Cl | 0 | -1 | 1 | 4 | 14* | 9 | 1
O=C(CNC(=O)c1cccs1)c1ccc(Cl)cc1 | 1 | 1 | 2 | 5 | 15* | 17* | 1
O=C(N=C1SCC(=O)N1c1ccccc1Cl)c1ccccc1 | 1 | 1 | 2 | 3 | 17* | 9 | 1
Clc1c(CSc2nc3ccccc3o2)nc2sccn12 | 3 | 1 | 4.1* | 5 | 24* | 20* | 1
CCN(CC)c1ccc(C=NNc2ccc([N+](=O)[O-])cn2)cc1 | 2 | -1 | 1 | 2 | 3 | nt | nt
CC(C)c1ccc(/C=N/NC(=O)c2cccc(Cl)c2)cc1 | 1 | 0 | 3 | 3 | 15* | 24* | 1
O=C(COCc1ccccc1)N1CC[C@H]2[C@H](CCCN2Cc2cc(F)cc(F)c2)C1 | nt | -1 | 0 | -1 | 4 | nt | nt
O=C(COC(=O)c1ccco1)c1ccc2ccccc2c1 | 0 | -1 | 0 | 2 | 1 | nt | nt
O=C(Nc1cnc2ccccn2c1=O)c1ccc(Cl)cc1Cl | 0 | 0 | 4.4* | 5 | 16* | 5 | 0
CC(C)n1c(-c2ccc(N(C)C)cc2)nc2ccccc21 | 1 | 1 | 3 | 5.8* | 16* | 7 | 0
O=C(NNC(=O)c1cc(-c2ccncc2)nc2ccccc12)c1ccccc1F | 2 | -1 | 2 | 4 | 4 | nt | nt
CCN(CC)c1ccc(/C=N/NC(=O)c2ccoc2C)cc1 | 1 | 0 | 2 | 5 | 17* | 19* | 1
CCOC(=O)CSc1nc2cc3c(cc2cc1C#N)OCO3 | 2 | 1 | 3 | 4 | 14* | 15* | 1
COc1ccc(-c2nc3c4ccccc4ccn3c2CN2CCCCC2)cc1OC | 0 | -1 | -1 | 1 | 2 | nt | nt
COc1cccc(NC(=O)Nc2c(-c3ccc(F)cc3)nc3ncccn23)c1 | nt | -1 | -1 | -2 | 2 | nt | nt
Clc1ccc(Cc2noc(-c3cccs3)n2)cc1 | 1 | -1 | 1 | 1 | 19* | 9 | 0
NC(=O)c1cc(N)ccc1N1CCCCC1 | nt | -2 | -1 | 0 | 22* | 1 | 0
O=C1N(Cc2ccccc2)c2ccccc2C12CCCc1sc(CCc3ccccc3)nc12 (stereo not given) | nt | -2 | 0 | -2 | -1 | nt | nt
CC1CCN(C(=O)CCc2nnc(-c3ccccc3)o2)CC1 | 0 | 0 | 1 | 1 | 14* | 11* | 0
CCOCCCNC(=O)CCC(=O)NNc1nc2ccccc2c2nc(C)nn12 | 0 | -1 | 0 | 0 | -2 | nt | nt
CN(C)c1ccc(C(=O)OCC(=O)c2ccc[nH]2)cc1 | 1 | 0 | 0 | 4 | 15* | 15* | 0
Cc1ccn2cc(-c3ccc(NS(=O)(=O)c4ccccc4)cc3)nc2c1 | 0 | -1 | 0 | -3 | 7 | nt | nt
Cc1ccc(NC(=S)NC(=O)C2CCC2)cc1C | 1 | 0 | 1 | 5 | 14* | 11* | 0
Nc1ccccc1C#Cc1ccc2[nH]ccc2c1 | 7.2* | 0 | 1 | 3 | 14* | 12* | 0
CC1CCc2nc3sc4c(c3c(N)c2C1)CCCC4 (stereo not given) | -1 | 0 | 3 | -1 | 14* | 11* | 0
Cc1cccc(CSc2cn(CC(=O)N3CCOCC3)c3ccccc23)c1 | 5.2* | 0 | 1 | 4 | 14* | 13* | 0
CCCn1nc(NC(=O)COC)c2cc3cccc(C)c3nc21 | 0 | -1 | 0 | -1 | 14* | 1 | 0
CC(C)Cc1cc(C(=O)Nc2ccc(Br)cc2)no1 | 2 | 0 | 2 | 2 | 4 | nt | nt

Screening data (PubChem BioAssay)
